Experimental data taken from PubChem BioAssay AID1159580 (chemical genetic matrix, 2015).
Out of some 5,500 compounds screened, about 2,000 (36%) were called active. Inconclusive results (about 18%) are left out. No stated cut-off is given here; in the data, active means normalized growth mostly below about 0.91 (no sharp cut-off); inconclusive means no clear call, values can overlap the other calls; inactive means mostly above about 0.92. The list shows a part of the results.

Assay: chemical genetic growth profiling, strain panel (AID 1159580);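 further: tested at 20 µM; growth read once vehicle control cultures reached saturation at 30 °C; 1 = growth at the plate median or of vehicle wells; lower values mean less growth of the strain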
Details: growth OD

Measured: normalized growth

CN(C)C1C(=O)C(C(N)=O)=C(O)C2(O)C(=O)C3=C(O)c4c(O)ccc(Cl)c4C(C)(O)C3CC12 (stereo unspecified)
inactive: S. cerevisiae deletion strains, locus YAL013W, strain DEP1, active compounds read low 1 | S. cerevisiae deletion strains, locus YBR021W, strain FUR4, active compounds read low 0.979 | S. cerevisiae deletion strains, locus YBR229C, strain ROT2, active compounds read low 0.991 | S. cerevisiae deletion strains, locus YCL029C, strain bik1, active compounds read low 0.975 | S. cerevisiae deletion strains, locus YDL035C, strain GPR1, active compounds read low 1.01 | S. cerevisiae deletion strains, locus YDL074C, strain BRE1, active compounds read low 1.06 | S. cerevisiae deletion strains, locus YDL101C, strain DUN1, active compounds read low 0.995 | S. cerevisiae deletion strains, locus YDL134C, strain PPH21, active compounds read low 0.992 | S. cerevisiae deletion strains, locus YDL185W, strain tfp1, active compounds read low 0.993 | S. cerevisiae deletion strains, locus YDL192W, strain arf1, active compounds read low 0.99 | S. cerevisiae deletion strains, locus YDR101C, strain arx1, active compounds read low 0.997 | S. cerevisiae deletion strains, locus YDR150W, strain NUM1, active compounds read low 0.992 | S. cerevisiae deletion strains, locus YDR162C, strain NBP2, active compounds read low 1.01 | S. cerevisiae deletion strains, locus YDR318W, strain mcm21, active compounds read low 0.99 | S. cerevisiae deletion strains, locus YDR388W, active compounds read low 0.991 | S. cerevisiae deletion strains, locus YDR502C, strain sam2, active compounds read low 0.993 | S. cerevisiae deletion strains, locus YEL061C, strain CIN8, active compounds read low 0.999 | S. cerevisiae deletion strains, locus YER110C, active compounds read low 0.984 | S. cerevisiae deletion strains, locus YER155C, strain BEM2, active compounds read low 0.997 | S. cerevisiae deletion strains, locus YER167W, strain BCK2, active compounds read low 0.988 | S. cerevisiae deletion strains, locus YGL078C, strain dbp3, active compounds read low 0.99 | S. cerevisiae deletion strains, locus YGL086W, strain mad1, active compounds read low 0.982 | S. cerevisiae deletion strains, locus YGL248W, strain PDE1, active compounds read low 0.985 | S. cerevisiae deletion strains, locus YGR078C, strain PAC10, active compounds read low 1.02 | S. cerevisiae deletion strains, locus YGR135W, strain pre9, active compounds read low 1.01 | S. cerevisiae deletion strains, locus YGR229C, strain SMI1, active compounds read low 1.04 | S. cerevisiae deletion strains, locus YGR252W, strain gcn5, active compounds read low 0.948 | S. cerevisiae deletion strains, locus YHR030C, strain SLT2, active compounds read low 0.99 | S. cerevisiae deletion strains, locus YHR079C, strain IRE1 (second series), active compounds read low 0.979 | S. cerevisiae deletion strains, locus YHR094C, strain hxt1, active compounds read low 0.991 | S. cerevisiae deletion strains, locus YHR129C, strain ARP1, active compounds read low 0.994 | S. cerevisiae deletion strains, locus YHR200W, strain rpn10, active compounds read low 0.98 | S. cerevisiae deletion strains, locus YIL066C, strain RNR3, active compounds read low 0.993 | S. cerevisiae deletion strains, locus YIL073C, strain SPO22, active compounds read low 0.96 | S. cerevisiae deletion strains, locus YIL125W, strain kgd1, active compounds read low 1 | S. cerevisiae deletion strains, locus YIR030C, strain dcg1, active compounds read low 0.986 | S. cerevisiae deletion strains, locus YJL095W, strain BCK1, active compounds read low 1.03 | S. cerevisiae deletion strains, locus YJL134W, strain LCB3, active compounds read low 0.991 | S. cerevisiae deletion strains, locus YJL168C, strain set2, active compounds read low 0.991 | S. cerevisiae deletion strains, locus YJL187C, strain SWE1 (second series), active compounds read low 0.996 | S. cerevisiae deletion strains, locus YJR043C, strain POL32, active compounds read low 0.984 | S. cerevisiae deletion strains, locus YJR075W, strain HOC1, active compounds read low 1.01 | S. cerevisiae deletion strains, locus YKL009W, strain mrt4, active compounds read low 0.964 | S. cerevisiae deletion strains, locus YKL068W, active compounds read low 0.996 | S. cerevisiae deletion strains, locus YKL085W, strain MDH1 (second series), active compounds read low 0.984 | S. cerevisiae deletion strains, locus YKL085W, strain MDH1, active compounds read low 0.984 | S. cerevisiae deletion strains, locus YKL190W, strain CNB1, active compounds read low 1 | S. cerevisiae deletion strains, locus YKR001C, strain vps1, active compounds read low 0.985 | S. cerevisiae deletion strains, locus YLR039C, strain RIC1, active compounds read low 0.964 | S. cerevisiae deletion strains, locus YLR058C, strain SHM2, active compounds read low 0.991 | S. cerevisiae deletion strains, locus YLR102C, strain apc9, active compounds read low 0.985 | S. cerevisiae deletion strains, locus YLR262C, strain YPT6, active compounds read low 0.985 | S. cerevisiae deletion strains, locus YLR268W, strain sec22, active compounds read low 0.999 | S. cerevisiae deletion strains, locus YLR330W, strain CHS5, active compounds read low 0.991 | S. cerevisiae deletion strains, locus YLR342W, strain FKS1 (second series), active compounds read low 0.932 | S. cerevisiae deletion strains, locus YLR371W, strain rom2, active compounds read low 0.979 | S. cerevisiae deletion strains, locus YLR418C, strain cdc73, active compounds read low 1.02 | S. cerevisiae deletion strains, locus YML016C, strain PPZ1, active compounds read low 0.986 | S. cerevisiae deletion strains, locus YML032C, strain rad52, active compounds read low 0.98 | S. cerevisiae deletion strains, locus YML124C, strain tub3, active compounds read low 0.989 | S. cerevisiae deletion strains, locus YMR078C, strain ctf18, active compounds read low 0.983 | S. cerevisiae deletion strains, locus YMR223W, strain ubp8, active compounds read low 0.97 | S. cerevisiae deletion strains, locus YMR263W, strain SAP30, active compounds read low 1.02 | S. cerevisiae deletion strains, locus YMR307W, strain GAS1, active compounds read low 0.937 | S. cerevisiae deletion strains, locus YNL067W, strain RPL9B, active compounds read low 1.03 | S. cerevisiae deletion strains, locus YNL128W, strain TEP1, active compounds read low 1.02 | S. cerevisiae deletion strains, locus YNL153C, strain GIM3, active compounds read low 1.01 | S. cerevisiae deletion strains, locus YNL233W, strain BNI4, active compounds read low 0.999 | S. cerevisiae deletion strains, locus YNL250W, strain rad50, active compounds read low 1 | S. cerevisiae deletion strains, locus YNL271C, strain bni1, active compounds read low 0.998 | S. cerevisiae deletion strains, locus YNL298W, strain CLA4, active compounds read low 0.994 | S. cerevisiae deletion strains, locus YNL307C, strain MCK1, active compounds read low 0.976 | S. cerevisiae deletion strains, locus YNL322C, strain KRE1, active compounds read low 1 | S. cerevisiae deletion strains, locus YNR052C, strain pop2, active compounds read low 0.974 | S. cerevisiae deletion strains, locus YOL006C, strain TOP1, active compounds read low 1.09 | S. cerevisiae deletion strains, locus YOL012C, strain htz1 0.811 | S. cerevisiae deletion strains, locus YOL147C, strain pex11, active compounds read low 0.992 | S. cerevisiae deletion strains, locus YOR061W, strain CKA2, active compounds read low 0.997 | S. cerevisiae deletion strains, locus YOR069W, strain VPS5, active compounds read low 0.993 | S. cerevisiae deletion strains, locus YOR136W, strain idh2, active compounds read low 0.992 | S. cerevisiae deletion strains, locus YOR144C, strain elg1, active compounds read low 0.985 | S. cerevisiae deletion strains, locus YOR184W, strain ser1, active compounds read low 0.973 | S. cerevisiae deletion strains, locus YOR316C, strain cot1, active compounds read low 0.971 | S. cerevisiae deletion strains, locus YPL055C, strain LGE1, active compounds read low 1.04 | S. cerevisiae deletion strains, locus YPL241C, strain CIN2, active compounds read low 0.997 | S. cerevisiae deletion strains, locus YPR119W, strain clb2, active compounds read low 0.998 | S. cerevisiae deletion strains, locus YPR141C, strain kar3, active compounds read low 1 | S. cerevisiae deletion strains, locus YPR163C, strain tif3, active compounds read low 0.991 | S. cerevisiae deletion strains, locus YPR167C, strain met16, active compounds read low 0.992 | S. cerevisiae deletion strains, strain wtn01, active compounds read low 0.988 | S. cerevisiae strains, strain wild type, active compounds read low 1
